Source: the supplement of paper PMC10849652
Of roughly 8,800 targets only a part is listed; those with a hit were picked by preference. About 0.5% of all pairs of compound and target were hits. Values without a mark were called inactive.

Assays:
Test in all cases: log2 fold change, soluble protein after heating vs DMSO (PISA); higher = thermal stabilisation; K562 lysate, 10 uM; active = over 0.2 and 3.5 SD of the protein, either way, in both replicates (recomputed)
nilotinib = compound: Cc1cn(-c2cc(NC(=O)c3ccc(C)c(Nc4nccc(-c5cccnc5)n4)c3)cc(C(F)(F)F)c2)cn1 [nilotinib]
Method in brief: (§1)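 Values give the log-two fold change in thermal stability against solvent controls, from duplicates. Crude K562 extract at 1 mg/mL protein, made by dounce homogenisation in PBS pH 7.4 with 1 mM MgCl2, was treated with 10 μM compound for 30 min. After 3 min heating across 48°C-58°C, aliquots were pooled, adjusted to 0.5% NP-40 at 4°C and centrifuged at 21,000xg for 90 min. The supernatant was measured by TMTpro 16plex LC-MS/MS with channel sums equalised.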

[1] = compound: Cc1nc(Nc2n[nH]c3c2CN(C(=O)N[C@H](CN(C)C)c2ccccc2)C3(C)C)c2sccc2n1
Method in brief: as §1

dasatinib = compound: Cc1nc(Nc2ncc(C(=O)Nc3c(C)cccc3Cl)s2)cc(N2CCN(CCO)CC2)n1 [dasatinib]
Method in brief: as §1

[2] = compound: Cc1ncc(-c2ccnc(Nc3ccc(S(C)(=O)=O)cc3)n2)n1C(C)C
Method in brief: as §1

[3] = compound: Cn1cc(-c2ccc3c(c2)CCN3C(=O)Cc2cccc(C(F)(F)F)c2)c2c(N)ncnc21
Method in brief: as §1

quisinostat = compound: Cn1cc(CNCC2CCN(c3ncc(C(=O)NO)cn3)CC2)c2ccccc21 [quisinostat]
Method in brief: as §1

tipifarnib = compound: Cn1cncc1[C@@](N)(c1ccc(Cl)cc1)c1ccc2c(c1)c(-c1cccc(Cl)c1)cc(=O)n2C [tipifarnib]
Method in brief: as §1

[4] = compound: NC(=O)Nc1cc(-c2cccc(F)c2)sc1C(=O)N[C@H]1CCCNC1
Method in brief: as §1

[5] = compound: NC(=O)c1cnc(N[C@@H]2CCCC[C@@H]2N)nc1Nc1cccc(-n2nccn2)c1
Method in brief: as §1

[6] = compound: NC1(c2ccc(-c3nc4ccn5c(=O)[nH]nc5c4cc3-c3ccccc3)cc2)CCC1
Method in brief: as §1

[7] = compound: NCC(=O)Nc1ccc(-n2nc(C(F)(F)F)cc2-c2ccc3c(ccc4ccccc43)c2)cc1
Method in brief: as §1

vorinostat = compound: O=C(CCCCCCC(=O)Nc1ccccc1)NO [vorinostat]
Method in brief: as §1

silmitasertib = compound: O=C(O)c1ccc2c(c1)nc(Nc1cccc(Cl)c1)c1ccncc12 [silmitasertib]
Method in brief: as §1

[8] = compound: O=C1NC(=O)C(c2cnc3ccccn23)=C1c1cn2c3c(cc(F)cc13)CN(C(=O)N1CCCCC1)CC2
Method in brief: as §1

entospletinib = compound: c1cn2cc(-c3ccc4cn[nH]c4c3)nc(Nc3ccc(N4CCOCC4)cc3)c2n1 [entospletinib]
Method in brief: as §1

UniProt Q9UBF8, sequence (Q9UBF8 whole entry, looked up): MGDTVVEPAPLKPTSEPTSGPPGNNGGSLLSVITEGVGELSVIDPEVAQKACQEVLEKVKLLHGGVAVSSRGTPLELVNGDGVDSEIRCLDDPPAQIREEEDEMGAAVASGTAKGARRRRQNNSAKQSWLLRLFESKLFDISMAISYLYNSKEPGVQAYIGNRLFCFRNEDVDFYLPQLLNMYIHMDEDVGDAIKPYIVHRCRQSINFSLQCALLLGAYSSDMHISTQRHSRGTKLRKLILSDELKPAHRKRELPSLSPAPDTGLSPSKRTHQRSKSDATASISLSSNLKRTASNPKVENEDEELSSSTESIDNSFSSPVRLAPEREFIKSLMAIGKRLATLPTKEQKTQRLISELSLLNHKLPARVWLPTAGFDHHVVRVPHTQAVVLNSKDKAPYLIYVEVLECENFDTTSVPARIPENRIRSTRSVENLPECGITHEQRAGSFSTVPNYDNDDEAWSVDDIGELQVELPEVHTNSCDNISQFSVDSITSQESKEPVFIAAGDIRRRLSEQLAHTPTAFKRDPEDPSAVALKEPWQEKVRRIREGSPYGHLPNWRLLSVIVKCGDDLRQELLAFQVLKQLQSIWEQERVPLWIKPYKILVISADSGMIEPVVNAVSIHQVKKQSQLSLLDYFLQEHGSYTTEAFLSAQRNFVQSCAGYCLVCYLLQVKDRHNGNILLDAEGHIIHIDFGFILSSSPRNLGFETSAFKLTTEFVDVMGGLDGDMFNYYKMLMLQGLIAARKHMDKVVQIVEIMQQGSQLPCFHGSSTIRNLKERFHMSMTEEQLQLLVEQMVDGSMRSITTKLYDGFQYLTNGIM
UniProt P49642, sequence (P49642 whole entry, looked up): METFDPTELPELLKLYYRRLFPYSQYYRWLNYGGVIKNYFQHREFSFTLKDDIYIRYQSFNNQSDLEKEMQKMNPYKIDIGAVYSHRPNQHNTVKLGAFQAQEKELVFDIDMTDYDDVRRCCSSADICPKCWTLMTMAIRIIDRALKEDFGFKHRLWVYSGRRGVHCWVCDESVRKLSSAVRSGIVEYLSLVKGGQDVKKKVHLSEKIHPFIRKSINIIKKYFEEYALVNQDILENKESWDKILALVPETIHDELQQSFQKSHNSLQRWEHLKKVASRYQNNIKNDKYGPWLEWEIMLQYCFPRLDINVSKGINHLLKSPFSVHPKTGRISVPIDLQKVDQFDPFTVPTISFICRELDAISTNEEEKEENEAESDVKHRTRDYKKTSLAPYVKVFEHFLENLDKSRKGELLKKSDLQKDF
UniProt Q9BTU6, sequence (Q9BTU6 whole entry, looked up): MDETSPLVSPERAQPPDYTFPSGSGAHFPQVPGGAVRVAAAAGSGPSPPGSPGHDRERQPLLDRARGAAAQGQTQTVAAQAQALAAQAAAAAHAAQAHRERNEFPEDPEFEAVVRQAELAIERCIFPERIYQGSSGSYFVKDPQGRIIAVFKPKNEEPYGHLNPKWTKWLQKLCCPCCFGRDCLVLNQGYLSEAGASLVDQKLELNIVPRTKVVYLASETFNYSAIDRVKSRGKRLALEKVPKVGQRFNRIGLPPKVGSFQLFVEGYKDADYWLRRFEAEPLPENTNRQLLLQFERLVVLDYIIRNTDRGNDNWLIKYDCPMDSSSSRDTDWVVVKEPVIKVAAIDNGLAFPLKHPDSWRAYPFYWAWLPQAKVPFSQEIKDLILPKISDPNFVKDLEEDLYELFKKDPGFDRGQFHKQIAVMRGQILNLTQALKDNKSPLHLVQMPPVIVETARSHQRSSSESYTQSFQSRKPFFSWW
UniProt P78356, sequence (P78356 whole entry, looked up): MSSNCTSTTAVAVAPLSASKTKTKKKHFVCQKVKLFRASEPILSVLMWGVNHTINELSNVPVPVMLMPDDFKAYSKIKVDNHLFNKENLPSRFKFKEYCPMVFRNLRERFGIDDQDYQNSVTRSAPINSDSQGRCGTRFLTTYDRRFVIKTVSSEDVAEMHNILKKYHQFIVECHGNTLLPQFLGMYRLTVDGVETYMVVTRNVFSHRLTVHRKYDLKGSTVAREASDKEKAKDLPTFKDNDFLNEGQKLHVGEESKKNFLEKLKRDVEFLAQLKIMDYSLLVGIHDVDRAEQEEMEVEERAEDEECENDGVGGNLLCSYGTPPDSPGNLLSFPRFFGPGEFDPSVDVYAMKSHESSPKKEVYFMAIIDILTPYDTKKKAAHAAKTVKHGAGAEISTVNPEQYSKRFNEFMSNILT
UniProt Q8IZ21, sequence (Q8IZ21 whole entry, looked up): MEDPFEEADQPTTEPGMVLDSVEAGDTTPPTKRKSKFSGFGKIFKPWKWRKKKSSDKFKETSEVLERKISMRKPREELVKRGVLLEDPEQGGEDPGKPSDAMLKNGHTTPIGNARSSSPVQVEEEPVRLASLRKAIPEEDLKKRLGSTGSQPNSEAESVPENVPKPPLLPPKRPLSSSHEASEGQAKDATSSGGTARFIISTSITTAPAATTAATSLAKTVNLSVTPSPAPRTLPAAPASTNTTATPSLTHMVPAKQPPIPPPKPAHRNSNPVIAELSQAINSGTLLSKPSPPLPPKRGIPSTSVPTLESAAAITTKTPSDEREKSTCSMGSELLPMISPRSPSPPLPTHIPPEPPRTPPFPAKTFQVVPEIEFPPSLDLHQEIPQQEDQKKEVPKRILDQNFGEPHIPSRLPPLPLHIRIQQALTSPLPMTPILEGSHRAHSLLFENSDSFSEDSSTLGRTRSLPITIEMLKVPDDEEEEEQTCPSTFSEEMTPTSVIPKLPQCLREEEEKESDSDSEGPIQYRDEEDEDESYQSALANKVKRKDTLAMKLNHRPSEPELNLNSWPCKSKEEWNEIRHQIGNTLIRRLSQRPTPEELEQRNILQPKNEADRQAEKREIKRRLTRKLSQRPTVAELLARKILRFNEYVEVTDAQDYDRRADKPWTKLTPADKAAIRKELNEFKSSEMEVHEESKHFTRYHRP
UniProt Q9Y570, sequence (Q9Y570 whole entry, looked up): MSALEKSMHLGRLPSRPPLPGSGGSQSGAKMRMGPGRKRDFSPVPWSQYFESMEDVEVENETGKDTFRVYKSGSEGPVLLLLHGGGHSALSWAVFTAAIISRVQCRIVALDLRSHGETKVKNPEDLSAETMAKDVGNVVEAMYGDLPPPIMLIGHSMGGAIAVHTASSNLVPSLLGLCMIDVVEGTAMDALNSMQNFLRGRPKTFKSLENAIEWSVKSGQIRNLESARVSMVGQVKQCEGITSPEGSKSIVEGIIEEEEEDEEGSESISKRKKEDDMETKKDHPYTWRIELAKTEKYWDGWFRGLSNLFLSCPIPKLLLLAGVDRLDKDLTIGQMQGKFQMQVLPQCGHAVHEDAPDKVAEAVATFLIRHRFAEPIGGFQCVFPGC
UniProt Q8NAV1, sequence (Q8NAV1 whole entry, looked up): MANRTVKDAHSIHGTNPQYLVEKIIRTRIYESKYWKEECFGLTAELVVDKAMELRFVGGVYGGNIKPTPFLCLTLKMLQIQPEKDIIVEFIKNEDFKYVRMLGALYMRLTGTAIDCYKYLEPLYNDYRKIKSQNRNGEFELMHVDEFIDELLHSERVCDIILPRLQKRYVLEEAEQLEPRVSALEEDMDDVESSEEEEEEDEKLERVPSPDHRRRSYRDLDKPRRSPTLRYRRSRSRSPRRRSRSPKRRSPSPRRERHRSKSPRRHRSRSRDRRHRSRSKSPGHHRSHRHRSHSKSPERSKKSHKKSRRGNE
UniProt Q9UMR5, sequence (Q9UMR5 whole entry, looked up): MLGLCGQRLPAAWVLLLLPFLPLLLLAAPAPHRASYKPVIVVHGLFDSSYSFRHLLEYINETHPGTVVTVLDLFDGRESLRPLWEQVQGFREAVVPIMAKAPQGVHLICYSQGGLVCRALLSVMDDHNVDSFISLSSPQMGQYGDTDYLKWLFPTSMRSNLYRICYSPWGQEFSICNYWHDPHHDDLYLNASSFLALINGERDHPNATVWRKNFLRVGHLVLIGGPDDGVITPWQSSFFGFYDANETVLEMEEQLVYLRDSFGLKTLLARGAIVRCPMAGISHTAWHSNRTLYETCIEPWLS
UniProt Q8WUM4, sequence (Q8WUM4 whole entry, looked up): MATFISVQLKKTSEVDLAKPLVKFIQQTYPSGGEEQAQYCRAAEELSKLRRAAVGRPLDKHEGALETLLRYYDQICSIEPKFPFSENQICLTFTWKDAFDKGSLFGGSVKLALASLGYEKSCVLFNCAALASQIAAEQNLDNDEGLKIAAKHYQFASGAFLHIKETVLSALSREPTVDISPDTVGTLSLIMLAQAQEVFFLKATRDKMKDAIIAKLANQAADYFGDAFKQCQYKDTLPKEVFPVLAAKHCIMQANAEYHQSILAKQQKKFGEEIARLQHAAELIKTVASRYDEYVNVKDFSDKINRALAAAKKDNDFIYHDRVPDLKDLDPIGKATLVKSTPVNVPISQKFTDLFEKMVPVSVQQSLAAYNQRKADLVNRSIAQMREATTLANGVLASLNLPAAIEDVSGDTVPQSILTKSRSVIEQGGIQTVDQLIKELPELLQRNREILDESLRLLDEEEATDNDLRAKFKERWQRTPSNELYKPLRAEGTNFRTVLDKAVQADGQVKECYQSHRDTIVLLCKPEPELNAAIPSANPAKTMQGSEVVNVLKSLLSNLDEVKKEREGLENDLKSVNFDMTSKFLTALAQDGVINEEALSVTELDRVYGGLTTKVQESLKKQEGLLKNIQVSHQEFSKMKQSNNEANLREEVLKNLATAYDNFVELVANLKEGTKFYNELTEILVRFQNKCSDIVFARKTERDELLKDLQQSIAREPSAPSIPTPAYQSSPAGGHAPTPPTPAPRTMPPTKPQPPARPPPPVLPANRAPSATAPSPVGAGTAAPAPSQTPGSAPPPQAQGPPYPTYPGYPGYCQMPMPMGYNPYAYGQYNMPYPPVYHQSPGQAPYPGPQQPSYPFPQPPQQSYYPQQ
UniProt Q93096, sequence (Q93096 whole entry, looked up): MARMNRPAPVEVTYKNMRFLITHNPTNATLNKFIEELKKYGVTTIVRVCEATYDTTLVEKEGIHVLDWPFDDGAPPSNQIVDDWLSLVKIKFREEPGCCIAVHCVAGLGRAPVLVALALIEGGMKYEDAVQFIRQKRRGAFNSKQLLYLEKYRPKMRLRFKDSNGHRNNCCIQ

| Target | log2 fold change (nilotinib) | log2 fold change [1] | log2 fold change (dasatinib) | log2 fold change [2] | log2 fold change [3] | log2 fold change (quisinostat) | log2 fold change (tipifarnib) | log2 fold change [4] | log2 fold change [5] | log2 fold change [6] | log2 fold change [7] | log2 fold change (vorinostat) | log2 fold change (silmitasertib) | log2 fold change [8] | log2 fold change (entospletinib) |
| --- | --- | --- | --- | --- | --- | --- | --- | --- | --- | --- | --- | --- | --- | --- | --- |
| PRPH isoform 2 (UniProt P41219) | -0.022 | 0.032 | -0.019 | -0.024 | 0.036 | 0.034 | -0.02 | -0.027 | 0.028 | 0.094 | 0 | 0.112 | 0.001 | -0.098 | -0.052 |
| PIK3R2 (UniProt O00459) | 0.007 | -0.006 | -0.023 | 0.003 | -0.008 | -0.04 | -0.001 | 0.031 | 0.017 | 0.263 | -0.007 | -0.245 | 0.201 | -0.029 | -0.092 |
| PHACTR4 isoform 2 (UniProt Q8IZ21) | 0.005 | -0.004 | 0.022 | -0.016 | 0.012 | -0.017 | -0.015 | -0.006 | -0.002 | -0.027 | 0.025 | 0.014 | 0.01 | 0.009 | -0.024 |
| PUS1 (UniProt Q9Y606) | 0.005 | -0.042 | -0.01 | 0.01 | 0.018 | -0.058 | 0.018 | 0.043 | 0.036 | -0.023 | 0.04 | -0.321 (active) | 0.041 | -0.013 | -0.022 |
| PPFIA2 (UniProt O75334) | -0.046 | 0.027 | -0.064 | -0.022 | 0.01 | -0.238 | -0.029 | 0.017 | 0.024 | -0.089 | 0.05 | -0.053 | -0.074 | 0.069 | -0.036 |
| PRPF38A (UniProt Q8NAV1) | 0.076 | 0.018 | -0.055 | -0.088 | -0.001 | -0.452 (active) | -0.016 | 0.092 | 0.003 | 0.049 | -0.059 | -0.278 | 0.03 | 0.03 | 0.055 |
| PIP4K2B (UniProt P78356) | 0.032 | 0.024 | 0.151 | 0.093 | 0.008 | -0.017 | -0.007 | 0 | 0.002 | -0.034 | 0.005 | 0.074 | 0.221 | 0.073 | -0.013 |
| PELO (UniProt Q9BRX2) | 0.012 | -0.025 | 0.052 | -0.026 | 0.032 | -0.022 | 0.007 | 0.037 | 0.018 | -0.029 | 0.021 | -0.495 (active) | 0.058 | 0.02 | 0.006 |
| POLR2G (UniProt P62487) | 0.01 | -0.02 | -0.024 | 0.007 | 0 | 0.01 | 0.007 | 0.001 | 0.011 | -0.016 | 0.001 | 0.116 | -0.043 | -0.03 | 0.014 |
| PCBP2 isoform 3 (UniProt Q15366) | 0.019 | -0.012 | -0.019 | 0.015 | 0.039 | 0.044 | 0.005 | 0 | 0.005 | 0.072 | -0.071 | -0.252 (active) | 0.042 | -0.035 | 0.01 |
| PTP4A1 (UniProt Q93096) | -0.035 | 0.005 | 0.026 | -0.057 | 0 | 0.151 | 0.011 | -0.059 | -0.011 | -0.029 | 0.019 | -0.292 (active) | -0.003 | 0.014 | -0.009 |
| PPME1 isoform 4 (UniProt Q9Y570) | 0.01 | -0.053 | -0.008 | -0.025 | -0.003 | 0.018 | 0.01 | -0.03 | -0.016 | 0.041 | -0.02 | -0.03 | 0.013 | 0.005 | 0.031 |
| PDCD6IP isoform 2 (UniProt Q8WUM4) | -0.018 | 0.007 | -0.042 | 0.004 | 0.022 | 0.002 | 0.016 | -0.001 | 0.018 | 0.002 | -0.001 | -0.473 (active) | 0.019 | -0.006 | 0.018 |
| PPT2 isoform 3 (UniProt Q9UMR5) | 0.01 | -0.019 | 0.006 | -0.019 | 0.025 | -0.004 | -0.025 | 0.032 | 0.002 | 0.02 | 0.055 | 0.398 (active) | 0.034 | -0.018 | -0.006 |
| PI4K2A (UniProt Q9BTU6) | 0.009 | 0.03 | -0.036 | 0.207 (active) | -0.024 | 0.01 | -0.064 | 0.071 | 0.49 (active) | -0.004 | -0.006 | -0.005 | 0.074 | -0.009 | 0.001 |
| PLXNB2 (UniProt O15031) | -0.052 | 0.019 | -0.036 | 0.013 | 0.003 | 0.016 | -0.017 | 0.042 | -0.024 | -0.006 | 0.003 | 0.033 | 0.001 | 0.019 | -0.03 |
| PRIM1 (UniProt P49642) | 0 | -0.011 | -0.05 | -0.006 | 0.019 | 0.014 | -0.022 | 0.028 | 0.001 | -0.031 | -0.015 | -0.284 (active) | 0.049 | 0.024 | 0.035 |
| POLR2F (UniProt P61218) | 0.023 | -0.019 | 0.274 | 0.107 | -0.015 | -0.034 | 0.015 | 0.008 | -0.052 | -0.021 | -0.019 | 0.171 | 0.008 | 0.027 | -0.086 |
| PI4KB (UniProt Q9UBF8) | 0.003 | 0.145 | 0.002 | 0.165 | 0.013 | -0.072 | -0.024 | -0.026 | -0.049 | -0.014 | -0.085 | -0.132 | 0.151 | -0.044 | 0.184 |
| PWP1 (UniProt Q13610) | -0.016 | 0.009 | 0.065 | 0.005 | 0.048 | 0.068 | 0.017 | -0.005 | -0.003 | 0.036 | -0.082 | 0.139 | -0.033 | 0.022 | -0.003 |
| PPOX (UniProt P50336) | 0.227 | -0.001 | 0.086 | 0.054 | -0.004 | 0.129 | -0.012 | -0.019 | -0.008 | -0.036 | 0 | -0.142 | 0.11 | 0.016 | 0 |
